GCN5L2 inh – inhibitors of human GCN5L2 histone acetyltransferase. Q92830. GCN5L2 HAT assay, ThioGlo1 CoA-SH fluorescence. Potency, µM (highest dose often 58.9 µM), inactives show at the highest dose activity change, negative = inhibition, hits mostly inhibitors. 390,000 tested, 0.21% active. AID 504327
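ThioGlo1-coupled HAT assay: 20nM GCN5L2, 70uM acetyl-CoA, 75uM H3(1-25) peptide, pH 7.5. Fluorescence read at 340/540nm at start and after 20 min at room temperature.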
rTrxR1 inhibitor – inhibitors of rat thioredoxin reductase 1; O89049; recombinant rTrxR1, NADPH fluorescence consumption, selenite substrate; Potency, µM (series often up to 114 µM), for inactives: top-dose activity change, negative = inhibition, hits mostly inhibitors; 390,000 tested, 1% active; also: nearly all actives have a fitted effect of over 65% in size
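Rat TrxR1 (90 nM in the dispensed reagent) was pre-reduced with 400 uM NADPH for 5 min at room temperature, then incubated with compound for 15 min. After 400 uM selenite was added, NADPH fluorescence (Ex 340/Em 450 nm) was followed for 8 min.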
TrxR1 substrate – substrates of rat thioredoxin reductase 1. O89049. purified TrxR1 substrate turnover, NADPH consumption readout. Potency, µM (highest dose often 114 µM), inactives show at the highest dose activity change, negative = substrate turnover. 390,000 tested, 0.01% active. AID 588456; also: nearly all actives have a fitted effect of over 50% in size
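Rat TrxR1, dispensed at 90 nM, was prereduced with 400 uM NADPH (final) for 5 min at ~22 deg C, then incubated with compound 15 min before 400 uM selenite. A first-read NADPH fluorescence drop versus no-compound background flagged substrates.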
VDR inh – inhibitors of human vitamin D receptor | VDR-SRC2-3 peptide fluorescence polarization, 2 h | 400,000 tested, 0.93% active | Potency, µM, for inactives: max response, negative = inhibition, hits mostly inhibitors | P11473
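The screen uses fluorescence polarization to detect compounds that interfere with recruitment of the SRC2-3 coactivator peptide to VDR; plates are read after 2 h at room temperature.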
GLS inhibitor – inhibitors of human glutaminase (GLS); 410,000 tested, 0.21% active; O94925; Potency, µM (series often up to 45.5 µM), for inactives: at the top dose activity change, negative = inhibition, usual class: inhibitors; GLS enzymatic activity, qHTS titration
Target sequence (O94925 whole entry, looked up): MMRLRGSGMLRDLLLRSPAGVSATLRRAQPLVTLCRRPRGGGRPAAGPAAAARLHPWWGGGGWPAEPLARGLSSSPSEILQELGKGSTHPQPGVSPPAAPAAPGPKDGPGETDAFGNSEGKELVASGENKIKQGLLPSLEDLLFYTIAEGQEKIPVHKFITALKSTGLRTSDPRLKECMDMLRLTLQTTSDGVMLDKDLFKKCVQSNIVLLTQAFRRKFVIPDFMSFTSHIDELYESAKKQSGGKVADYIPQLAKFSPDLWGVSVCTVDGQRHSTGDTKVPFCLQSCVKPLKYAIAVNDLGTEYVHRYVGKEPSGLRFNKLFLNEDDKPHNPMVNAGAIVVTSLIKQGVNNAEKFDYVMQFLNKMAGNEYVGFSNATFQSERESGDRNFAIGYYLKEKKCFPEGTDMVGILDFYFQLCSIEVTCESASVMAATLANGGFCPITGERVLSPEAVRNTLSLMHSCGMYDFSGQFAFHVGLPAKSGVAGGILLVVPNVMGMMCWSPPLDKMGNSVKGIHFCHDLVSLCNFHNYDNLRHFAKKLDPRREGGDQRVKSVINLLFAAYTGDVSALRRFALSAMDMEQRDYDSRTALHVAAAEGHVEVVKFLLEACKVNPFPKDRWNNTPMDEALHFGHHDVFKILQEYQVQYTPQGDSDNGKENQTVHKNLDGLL
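hKGA in 45 mM KH2PO4 (pH 8.2), 0.02% Tween-20 with compound, then 1mM L-Glutamine (stock as added) plus glutamate oxidase/HRP/Amplex red coupling mix. Fluorescence read initially and after 30 min at RT; signal change reflects glutamate formation.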
Sfp inh – inhibitors of Bacillus subtilis Sfp phosphopantetheinyl transferase; Biochemical Sfp PPTase activity, qHTS; Potency, µM, for the others: largest response in the series, negative = inhibition, most hits filed as inhibitors; AID 1490; 310,000 tested, 3.5% active; Q9F4F7;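 also: the enzyme is Sfp with the accession as filed and its product quenches rhodamine fluorescence; 0% = enzyme reaction without inhibitor and -100% = no enzyme wells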
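Fluorescence-quenching assay: 15 nM Sfp-PPTase preincubated 15 min at room temperature with compound, then 5 uM rhodamine-CoA and 12.5 uM BHQ-2-labelled YbbR peptide added. Fluorescence (ex 525/em 598 nm) read at start and after 30 min; difference gives rate.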
Active calls of the source: *; ? = inconclusive; / = not tested or not shown; ! = not active in a repeat; [ ] = another dose, or the depositor's remark. This is a sample that favours compounds with a hit; in the whole collection about 3.8% have one here. Calls follow the shape of the dose curve; as a rule, active = well fitted curve in the direction sought with a large enough effect; inconclusive = small, poorly fitted or top-dose-only effect, or another doubt; inactive = no such curve, though single readings can be large; an effect the other way counts as inactive or inconclusive. Unless noted, % is scaled to controls: 0 for no effect and ±100 for the full control effect; potency is read from the fitted curve at half-maximal effect.

SMILES | GCN5L2 inh | rTrxR1 inhibitor | TrxR1 substrate | VDR inh | GLS inhibitor | Sfp inh
CN(C)c1ccc(NC(=O)CN2C(=O)CN=C(c3ccccc3)c3cc(Cl)ccc32)cc1 | -7% | 0% | -8% | 8% | 15% | 79µM*
COc1ccccc1/C=C1\C(=O)NC(=S)N(c2ccccc2)C1=O | -8% | ? | 7% | 50µM* | -11% | 45µM*
O=C1NC(=O)C(=Cc2ccc(N3CCN(C(=O)c4ccccc4)CC3)c([N+](=O)[O-])c2)C(=O)N1 | -11% | 10µM* | -9% | 50µM* | 0% | 28µM*
Cc1cccn2c(=O)c3c(nc12)N1CCC(Cc2ccccc2)CC1C1(C3)C(=O)N(C)C(=O)N(C)C1=O (configuration not stated) | -2% | 27% | 28% | 16% | -16% | 32µM*
O=C1NC(=O)C(=Cc2ccc3ccccc3c2)C(=O)N1 | -3% | ? | 19% | ? | ? | 40µM*
CCOC(=O)C1CCN(/C=C2/C(=O)NC(=O)N(c3ccc(OCC)cc3)C2=O)CC1 | -1% | 0% | 11% | 3% | 25% | -15%
Cc1ccc(-n2nc(C)c3c2NC(=O)CSC3c2ccc3c(c2)OCO3)cc1 (configuration not stated) | -5% | -54% | 7%[57.1 µM] | ? | 10% | 56µM*
C[C@]12CCC3C(CC[C@H]4C[C@@H](O)CC[C@]34C)C1C[C@@H](N)[C@@H]2O (some centres not stated) | 2% | 11% | 0% | -3% | -13% | /
C=C1C2CCC3[C@@](CC[C@@H]4C(C(=O)O)CC(OC5OC(CO)C(OS(=O)(=O)O)C(OS(=O)(=O)O)C5OC(=O)CC(C)C)C[C@]34C)(C2)C1O (some centres not stated) | -5% | / | / | 0% | / | 18%
CC(C)[C@H]1C(=O)N2CCC[C@H]2[C@]2(O)O[C@](NC(=O)[C@@H]3C=C4c5cccc6[nH]cc(c56)C[C@H]4N(C)C3)(C(C)C)C(=O)N12 | -13% | ? | 34% | -34% | -14% | 56µM*
Cc1ccc(N2C(=O)NC(=O)/C(=C/c3cnc(-c4ccccc4)nc3)C2=O)cc1C | 1% | 6.3µM* | 2% | 32µM* | -10% | ?
O=C(CCS(=O)NCc1ccccc1)NCc1ccccc1 (configuration not stated) | -6% | / | / | / | / | 89µM*
CCN1CCN(CC(=O)c2c(C)n(Cc3ccccc3)c3ccc(OC)cc23)CC1 | -9% | ? | -10% | ? | 55% | 4%
O=C1NC(=O)N(c2ccc(F)cc2)C(=O)/C1=C/c1ccc(N2CCOCC2)cc1 | -6% | ? | 7%[57.1 µM] | -25% | 1% | 40µM*
CC(C)[C@@]1(NC(=O)[C@@H]2C[C@@H]3c4cccc5[nH]cc(c45)C[C@H]3N(C)C2)O[C@@]2(O)[C@@H]3CCCN3C(=O)[C@H](Cc3ccccc3)N2C1=O | ? | ? | -9%[57.1 µM] | -9% | 0% | 79µM*!
O=C(CN1CCOCC1)c1ccc(Br)cc1 | -19% | -33% | -9% | -24% | -20% | -9%
COc1ccc(-c2cn(CCO)nc2-c2ccc(OC)cc2)cc1 | 0% | -21%[11.4 µM] | -15%[11.4 µM] | 14% | ? | -4%
CC(C)c1ccc(N2C(=O)NC(=O)/C(=C\c3cnc(-c4ccccc4)nc3)C2=O)cc1 | -9% | 10µM* | 8%[57.1 µM] | -22% | ? | 45µM*
COC(=O)C1=C(c2ccccc2OCc2ccccc2)C[C@@H]2CC[C@H]1N2C | / | / | / | / | -1% | /
Oc1ccc2c3c1O[C@H]1[C@H](O)CC[C@@]4(O)[C@@H](C2)N(CC2CC2)CC[C@]314 | -6% | / | / | 12% | / | 3%
COc1cc(C2C(C#N)=C(N)Oc3n[nH]c(-c4cccnc4)c32)ccc1OCC(N)=O (configuration not stated) | -9% | 6% | 0% | 68% | 16% | 13%
CC(=O)Nc1ccccc1C(=O)OCc1ccccc1F | -6% | 29% | 3% | 9% | 10% | 7%
COc1ccc(C=C2C(=O)N(C)C(=O)N(C)C2=O)cc1CSc1ccccn1 | 16% | ? | 10%[57.1 µM] | 79µM* | 28% | 45µM*
CCOC(=O)CC(SP1(=S)OCC2(CCCCC2)CO1)C(=O)OCC (configuration not stated) | / | 11% | -5% | -15% | 10% | /
O=c1[nH]c(=S)[nH]c(O)c1CN1CCCCC1 | -1% | 4% | -1% | -11% | 8% | -9%
SMILES | GCN5L2 inh | rTrxR1 inhibitor | TrxR1 substrate | VDR inh | GLS inhibitor | Sfp inh
Cn1ccnc1P(=S)(c1nccn1C)c1nccn1C | -5% | -2% | 4% | -17% | 2% | 50µM*
NCCc1cc(O)c(O)cc1O | ? | 56µM* | -9% | 89µM* | 10µM*! | 63µM*
CCCCn1c(NS(=O)(=O)c2ccc(C)cc2)c(C(=O)OCC)c2nc3ccccc3nc21 | 2% | -10% | 68% | ? | 10% | 0%
CN1C(=O)C(=Cc2ccc(N3CCCCCC3)cc2)C(=O)N(C)C1=O | -2% | -43% | -17%[57.1 µM] | 3% | 3% | ?
O=[N+]([O-])c1cccc(CCl)c1 | -9% | ? | 1% | -3% | 11% | /
CC/C(=N\Nc1ccccc1)c1c(O)n(C)c(=O)n(C)c1=O | 28% | -9% | -7% | -4% | 41% | ?
CCOC(=O)c1c(N)n(Cc2ccco2)c2nc3ccccc3nc12 | -23% | 71% | 527% | -1% | 0% | ?
COc1cc(/C=C2/SC(=S)N(Cc3ccccc3)C2=O)ccc1OCC(=O)O | ? | 4% | -3% | 89µM* | -15% | -25%
CN1Cc2ccccc2[C@@H]2c3cccc4[nH]cc(c34)C[C@H]21 | -17% | / | / | 14µM* | / | 79µM*!
N#C/C(=C\c1ccc(O)cc1)C(=O)O (tested in a mixture with another compound) | / | -2% | -11% | -12% | 26% | /
CCOc1cc(OP(=S)(OC)OC)nc(CC)n1 | -14% | / | / | 22µM* | / | ?
O=C1NC(=S)N(Cc2ccco2)C(=O)/C1=C\c1cccs1 | 8.9µM* | / | / | / | / | 20µM*
CCOCCCn1c(N)c(C(=O)Nc2sc3c(c2C(=O)OC)CCCC3)c2nc3ccccc3nc21 | -1% | 12% | -7% | 12% | 3% | ?
Cn1cc(/C=C(\C(=O)O)C(C(=O)O)=C2CCCCC2)c2ccccc21 | 4% | 10%[11.4 µM] | 7%[57.1 µM] | ? | -23% | 2%
CSC(=Nc1ccccc1)c1c(O)n(C)c(=O)n(C)c1=O | -9% | -13% | 4% | -4% | 4% | 56µM*
COc1ccc(CN2C(=O)CC(=O)NC2=S)cc1 | -7% | -27% | 4% | 14% | 5% | ?
CC(C)=CCCC1(C)C=Cc2c(O)c3c(c(CC=C(C)C)c2O1)OC12C(=CC4CC1C(C)(C)OC2(C/C=C(/C)C(=O)O)C4=O)C3=O (configuration not stated) | 32µM* | / | / | 2.2µM* | / | -88%

From PubChem BioAssay
